Here are results for 47 sequences from article PMC7819943, “Rice protein-binding microarrays: a tool to detect cis-acting elements near promoter regions in rice”.

Whole data set: some 35,000 sequences, median “fluorescence intensity (a.u.)” near 10,000, cut for the highest 2% near 52,000. What follows is part of a selection rich in the highest values, with near analogues and random picks from the rest.

This assay deals with T1, OsWOX13 (Oryza sativa, UniProt Q5QMM3 1-267).
T1 sequence: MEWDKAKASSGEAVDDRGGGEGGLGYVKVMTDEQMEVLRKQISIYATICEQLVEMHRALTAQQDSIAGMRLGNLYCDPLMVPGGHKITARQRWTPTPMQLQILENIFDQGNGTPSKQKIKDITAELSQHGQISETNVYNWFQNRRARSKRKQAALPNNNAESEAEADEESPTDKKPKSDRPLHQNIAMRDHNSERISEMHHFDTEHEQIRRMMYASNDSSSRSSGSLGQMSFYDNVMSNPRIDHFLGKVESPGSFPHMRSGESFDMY
As to the kind of experiment: protein-binding microarray (RPBM); PBS, 2% BSA, 51.3 ng/ul salmon testes DNA, 50 uM zinc acetate, 200 nM TF, 25 C, 1 h; high values mean tight binding. The following applies: protein: recombinant; tags: N-terminal polyhistidine and DsRed monomer fusion (pET32a); label: CyDye5-dUTP incorporated in the synthesized complementary strand; 3' TTTTT single-stranded linker to array surface; dsDNA, one strand shown. The method, boiled down:
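Ni–NTA purification followed expression in E. coli BL21-CodonPlus of transcription factors fused N-terminally to a polyhistidine tag and DsRed. At 200 nM in PBS with 2% BSA, salmon testes DNA and 50 µM zinc acetate, the protein was incubated for 1 h at 25 °C with a custom Agilent array that had been primer-extended with Cy5-dUTP and blocked with 2% BSA. After washing, the array was read on an Axon 4000B scanner. The binding signal is per-feature fluorescence intensity in arbitrary units.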
Regarding “GAATTAGCTTGATTGACAGAAACAAATGGCTACAACTACACGGAGTCACCTAGTGCAG”, the binding signal was 50600 fluorescence intensity (a.u.).

As for “ACTAGCTAACTAAATTTGAAAGAGACTAGCTAGCTGCTTGCGGAGTCACCTAGTGCAG”, the binding signal was 6300 fluorescence intensity (a.u.). The same measure for “TAATCAATTAAGAAATTAATTAATCCTTTGCTCCCTGATTCGGAGTCACCTAGTGCAG”: 54400 fluorescence intensity (a.u.). For the sequence “TTGGAAGTTTGATTGAAATTGGAACGATGTGACGGGAAAGCGGAGTCACCTAGTGCAG”, the binding signal is 23300 fluorescence intensity (a.u.). The figure for “AGATGCTGCATGGTTGATTGGTTTCAAGTAATTTCATGGGCGGAGTCACCTAGTGCAG” is 7340 fluorescence intensity (a.u.). On to “AAGGCACGTTGATTGGACTAGTAGTACTACTACGTAGTAGCGGAGTCACCTAGTGCAG”, for which the binding signal was 18400 fluorescence intensity (a.u.). “GGAAATTTAACTATTTGCCACTTTTAGGTTTATCAATTATCGGAGTCACCTAGTGCAG”: the binding signal was 4880 fluorescence intensity (a.u.).

Take “TTTAATATTTATAATTAATGTCAAACATCAGATGTGATAGCGGAGTCACCTAGTGCAG”: the binding signal was 12700 fluorescence intensity (a.u.).

On to “TTGGTTGGTTGGTTGATTGCTCGCGCCCCGCGCGGTTGCGCGGAGTCACCTAGTGCAG”, for which the binding signal was 6680 fluorescence intensity (a.u.). Regarding “AAAAGCAGGTTTACTTACGCCTCATGTTCTCACACTAATTCGGAGTCACCTAGTGCAG”, the binding signal was 24400 fluorescence intensity (a.u.).

For the sequence “AGTCATCAAAATTACGCATGTAATTAGTATATATAATTATCGGAGTCACCTAGTGCAG”, the binding signal was 9910 fluorescence intensity (a.u.). The figure for “ATCTGGCAATAATTTACAATTAATTGATACCTTATTGCCTCGGAGTCACCTAGTGCAG” is 54800 fluorescence intensity (a.u.); for “TAATTGATTAATTAATAATACTCCAGCTGCAGCAACGGCACGGAGTCACCTAGTGCAG” it is 47300 fluorescence intensity (a.u.). The figure for “AGAGATCGAGATTGACACACAACGTGGTTCACGCGTGCGCCGGAGTCACCTAGTGCAG” is 23100 fluorescence intensity (a.u.); for “TTTTACTATAACGTTTGATCATTTGTGTTATTTAAATTTTCGGAGTCACCTAGTGCAG” it is 4170 fluorescence intensity (a.u.); for “GTGGCTGTGATTGTGTGATTGTGTACCTGTTTGTAGTGAACGGAGTCACCTAGTGCAG” it is 20500 fluorescence intensity (a.u.). The figure for “ATGATTGAATCCTATAAAATCTTGTGAAATTCCTGTGAAACGGAGTCACCTAGTGCAG” is 52800 fluorescence intensity (a.u.).

On to “AATTTAATTAATTATGACTTCAGCTTGGTAGGTTCAGTTGCGGAGTCACCTAGTGCAG”, for which the binding signal is 53000 fluorescence intensity (a.u.).

As to “TTATTTGCATTGATTTAATAGGGTTTACTCTTGCTTTGCACGGAGTCACCTAGTGCAG”, the binding signal was 7870 fluorescence intensity (a.u.). The figure for “ATTAATTGATTGGATTGGTTGTGTGCATTATTTCATCTAACGGAGTCACCTAGTGCAG” is 65200 fluorescence intensity (a.u.); for “CCGGGTGATTGGCATGAATCTGAATGGCTGAATCCTGATGCGGAGTCACCTAGTGCAG” it is 53400 fluorescence intensity (a.u.). The figure for “AGTGATGGCATTGACTGACTTGGGGAAGGAAACAATCGAGCGGAGTCACCTAGTGCAG” is 16000 fluorescence intensity (a.u.); for “CTTGTATGTTTGTGGATTGATATATTATATATTGATATATCGGAGTCACCTAGTGCAG” it is 6720 fluorescence intensity (a.u.); for “AACTAAAACACAGAAATTGATAGTCCAGCAAAACTAGCCCCGGAGTCACCTAGTGCAG” it is 5180 fluorescence intensity (a.u.). The same measure for “TCTAAATTGTATTTCTATATGGACTCTAGTCTCCTCTTCACGGAGTCACCTAGTGCAG”: 14000 fluorescence intensity (a.u.). In the case of “GCTTAATTAATTGATTCAGAAAATAAAATAGTGAAATAACCGGAGTCACCTAGTGCAG”, the binding signal is 33400 fluorescence intensity (a.u.).

Turning to “GAGACCATATCATTGATAGATACATGCATGCATCCTACTACGGAGTCACCTAGTGCAG”, the binding signal is 7660 fluorescence intensity (a.u.). The same measure for “ACTTGACAGGAATTGCAGAAAGGCCCCTCGCCAAAACTCACGGAGTCACCTAGTGCAG”: 30900 fluorescence intensity (a.u.); for “AATATTTATGTTAATTATATATAGCTAATTATGATAATAGCGGAGTCACCTAGTGCAG”: 18800 fluorescence intensity (a.u.); for “ATGGTTTGACTTGGATAAACTGGATTCTTAACTCAAACCTCGGAGTCACCTAGTGCAG”: 3410 fluorescence intensity (a.u.). Consider “TTTTGATCACACCATGATTGATGCACAAATCCATATGAACCGGAGTCACCTAGTGCAG”, for which the binding signal is 36800 fluorescence intensity (a.u.). The same measure for “GATGATGGATTGGAAAGGCAAGTAAGCTGGAGTAGGTGGTCGGAGTCACCTAGTGCAG”: 38000 fluorescence intensity (a.u.); for “CTATTGATTGTTGGCGAGCATGTTCTTATCCAGTTGACTTCGGAGTCACCTAGTGCAG”: 33100 fluorescence intensity (a.u.); for “ACTAATTACACAGAATGCATGTAAATTACGAGACGAATCTCGGAGTCACCTAGTGCAG”: 31200 fluorescence intensity (a.u.). The figure for “CCGCTGTAGCTGATTGCCAGTGTCAGATCAAGCTGTGAATCGGAGTCACCTAGTGCAG” is 9800 fluorescence intensity (a.u.); for “CAATAATTGAGTGATTTGGCCCAGTCCAGGAACTAGTAAGCGGAGTCACCTAGTGCAG” it is 56100 fluorescence intensity (a.u.); for “ATAAATAAATACTCTAATTGCAAGCAACCAACGTCCCAACCGGAGTCACCTAGTGCAG” it is 5780 fluorescence intensity (a.u.). For the sequence “TAGTTTTGTAAATGATTGAAATTTTCTAGTGTTAAATAGGCGGAGTCACCTAGTGCAG”, the binding signal is 34800 fluorescence intensity (a.u.). The same measure for “AGCGATTAGTAAGTGGATTGGATCTAACTAAGCTTGCTACCGGAGTCACCTAGTGCAG”: 9310 fluorescence intensity (a.u.). The figure for “TGTGATTGGTAATTGCCGAACTATTTGAAAATGGTGCGTGCGGAGTCACCTAGTGCAG” is 62300 fluorescence intensity (a.u.); for “TAAAACTATTTAATTACCAAACTATTCACGTGATGAGATGCGGAGTCACCTAGTGCAG” it is 14900 fluorescence intensity (a.u.). The same measure for “GACAAATTTACAGTAGTTTAACTTTAAGCAAAGTCAAAACCGGAGTCACCTAGTGCAG”: 6260 fluorescence intensity (a.u.).

With “CCGCACTCTATTATTGTATTGATTAGCTTGTGTCATTCGCCGGAGTCACCTAGTGCAG”, the binding signal is 20500 fluorescence intensity (a.u.).

As to “AATGTGTTAACTAATCAACTCGTCTCCCATCTCCTGCAAGCGGAGTCACCTAGTGCAG”, the binding signal was 5480 fluorescence intensity (a.u.).

Take “GTCCGTAATTGATCATATTTATCATTTAAATTACTCAGTGCGGAGTCACCTAGTGCAG”: the binding signal is 61900 fluorescence intensity (a.u.). On to “AAACTGTTTTAATAATAGATAGATAGATAGATAGATAGATCGGAGTCACCTAGTGCAG”, for which the binding signal was 18200 fluorescence intensity (a.u.). Take “TGTAATTTAATTTTGCCTCCACATTTCCTGACTTTGGCCACGGAGTCACCTAGTGCAG”: the binding signal was 45700 fluorescence intensity (a.u.).
